Compound activity deposited in PubChem by NMMLSC.
Anthrax LF prot: inhibitors of Bacillus anthracis lethal factor protease; P15917; multiplex microsphere protease cleavage assay, LF; inhibition, % at 10 µM; 360,000 compounds, 0.12% hits; AID 588501
Target sequence (P15917 whole entry, looked up): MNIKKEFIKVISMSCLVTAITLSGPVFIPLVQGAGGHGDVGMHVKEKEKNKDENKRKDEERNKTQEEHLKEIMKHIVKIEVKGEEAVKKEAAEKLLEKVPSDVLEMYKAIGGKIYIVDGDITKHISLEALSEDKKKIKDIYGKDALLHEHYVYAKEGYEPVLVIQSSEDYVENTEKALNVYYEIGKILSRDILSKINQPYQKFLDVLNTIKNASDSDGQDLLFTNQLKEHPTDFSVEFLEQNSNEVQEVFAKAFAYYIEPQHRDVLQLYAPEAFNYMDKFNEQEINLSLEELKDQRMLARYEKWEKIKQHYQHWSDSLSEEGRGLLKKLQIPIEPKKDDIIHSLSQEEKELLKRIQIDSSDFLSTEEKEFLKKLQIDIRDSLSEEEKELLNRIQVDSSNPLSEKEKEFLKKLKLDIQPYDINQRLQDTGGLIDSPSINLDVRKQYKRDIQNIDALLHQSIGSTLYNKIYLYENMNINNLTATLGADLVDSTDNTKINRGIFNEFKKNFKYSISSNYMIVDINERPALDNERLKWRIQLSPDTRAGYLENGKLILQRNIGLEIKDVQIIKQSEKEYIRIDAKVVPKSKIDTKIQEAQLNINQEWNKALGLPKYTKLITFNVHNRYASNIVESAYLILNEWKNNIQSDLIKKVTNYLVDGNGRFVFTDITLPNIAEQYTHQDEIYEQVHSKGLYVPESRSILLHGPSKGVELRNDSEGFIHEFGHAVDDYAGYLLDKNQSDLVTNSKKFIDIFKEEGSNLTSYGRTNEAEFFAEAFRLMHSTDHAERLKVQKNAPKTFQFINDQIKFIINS
BoNT-A LC inh2: BoNT A light chain protease inhibition; inhibition, % at 10 µM; multiplex microsphere protease substrate cleavage, flow cytometry; 360,000 compounds, 0.17% hits
BoNT-F LC inh: blocks Botulinum neurotoxin F light chain protease | Multiplex microsphere protease cleavage assay, flow cytometry | inhibition, % at 10 µM | 360,000 compounds, 0.22% hits | AID 588497; in the data active = inhibition above about 35%, passing the limit was not always enough; inconclusive = no clear call, values can overlap the other calls
Bead autofluor: compound fluorescence in toxin protease inhibitor counterscreen | compound autofluorescence counterscreen, microsphere flow cytometry; stronger effect = higher value | 360,000 compounds, 3.1% hits | fluorescence intensity (test concentration not listed); in the data active = fluorescence intensity above about 16000; inconclusive = no clear call, values can overlap the other calls
Large screens that a line does not name were inactive; ! = not active in a repeat. Shown are actives, neighbours in structure and some others; about 3.5% of the full set was active somewhere. Rule as the data show it, unless noted: active = inhibition above about 30%; inconclusive = no clear call, values can overlap the other calls; inactive = below that.

CCCn1c(N)c(Sc2ccccc2)c(=O)n(CCC)c1=O	Bead autofluor 19729
CN(C(=O)c1cccc(NC(=O)Cc2ccc(NC(=O)C3CCCN(C(=O)c4ccccc4)C3)cc2)c1)C1CCCCC1 (stereo not drawn)	none
O=C(CCn1c(=O)c2cccn2c2cccnc21)NCCCN1CCN(c2ccc(F)cc2)CC1	none
COc1ccc(CCC(=O)OCC(=O)Nc2sccc2C#N)cc1	none
Cc1ccc(-n2nc(C)c3c2OC(N)=C(C#N)C3c2ccc(F)cc2)cc1 (stereo not drawn)	Bead autofluor 22457
CCn1ncc(C2=NOC(C(=O)NCC(C)C)C2)c1C (stereo not drawn)	none
O=C(CNS(=O)(=O)c1ccc(F)cc1)Nc1ccc(C(F)(F)F)cc1	Bead autofluor 16544
Cc1ccn2c(NCc3ccc4c(c3)OCO4)c(-c3ccc(O)cc3)nc2c1	Bead autofluor 17253
CCOC(=O)c1c(C)[nH]c(C(=O)COC(=O)C2(C)CC2(Cl)Cl)c1C (stereo not drawn)	Bead autofluor 23186
COC(=O)c1noc(-c2ccc(OC)cc2)n1	none
CCSc1ccc(C(=O)Nc2ccc(Br)cn2)cc1[N+](=O)[O-]	Bead autofluor 19284
Cc1nc(SCC(=O)c2ccc(Cl)cc2)c([N+](=O)[O-])[nH]1	BoNT-A LC inh2 inconclusive, Bead autofluor 24383
O=C(COC(=O)[C@H](Cc1ccccc1)NS(=O)(=O)c1ccccc1F)NC1CCCCC1	Bead autofluor 18375
COc1ccccc1NC(=O)CN1CCN(Cc2ccccc2)CC1	Bead autofluor 16872
CC(Sc1nc(-c2ccccc2)cc(=O)[nH]1)C(=O)O (stereo not drawn)	Bead autofluor 24389
CCOC(=O)c1sc(-c2ccccc2)cc1NC(=O)Nc1ccccc1	none
CN1/C(=C\C(=S)NC(=O)c2ccccc2Cl)C(C)(C)c2ccccc21	BoNT-A LC inh2 38.3
O=C(CN1C(=O)c2ccccc2C1=O)OC(C(=O)c1ccc(Cl)cc1)c1ccccc1 (stereo not drawn)	Bead autofluor 21488
CCc1nc(SCc2ccc(OC)cc2)n[nH]1	none
COc1cc(OC)cc(-c2nc3cc(C)ccc3o2)c1	Bead autofluor 22263
CC(C)c1c(O)nc(SCCC(=O)O)[nH]c1=O	none
COC(=O)c1ccc(NC(=O)c2ccccc2C(=O)Nc2ccc(C(=O)OC)cc2)cc1	none
COc1cccc(NC(=O)CC(=O)c2ccccc2)c1	none
COc1cccc(OC)c1C(=O)N1CCOCC1	BoNT-A LC inh2 inconclusive, Bead autofluor 22982
O=C(Cn1c(=O)oc2ccc(Cl)cc21)NC1CCCCC1	none
Cc1ccc(CNc2ncccc2-c2nc3cc(Cl)ccc3o2)cc1	Bead autofluor 22598
O=C(OCc1nc2ccsc2c(=O)[nH]1)c1ccc(Cl)s1	none
CC(C)N(Cc1nc(-c2ccccc2)no1)C(=O)Cc1ccccc1	none
CCC(CO)NCc1ccc2c(c1)n(C)c(=O)n2C (stereo not drawn)	Bead autofluor 16488
Cc1noc(C)c1C(=O)N1CCN(C(=O)c2sc3cc(Cl)ccc3c2Cl)CC1	Bead autofluor 18980
CCOC(=O)C1=C(N)Oc2cc(C)oc(=O)c2C12C(=O)N1c3c(cccc32)C(C)CC1(C)C (stereo not drawn)	none
CC(C)CCC(CCN1CCCC1)c1ccc2c(c1)OCO2 (stereo not drawn)	none
CNC(=O)C1CCC(=O)N1Cc1ccccc1Cl (stereo not drawn)	Bead autofluor 23165
Cc1cccn2cc(CNc3ccccc3)nc12	Bead autofluor 20732
CC(=O)Cc1ccccc1OCC(=O)O	Bead autofluor 16749
CCOc1cccc(CNC2CN3CCC2CC3)c1 (stereo not drawn)	BoNT-A LC inh2 inconclusive, Bead autofluor 16409
COc1ccc(Cc2nc3ccc(S(=O)(=O)N4CCOCC4)cc3[nH]2)cc1OC	Bead autofluor 24349
Cc1cc2c(cc1C)[n+](C)cn2CC(O)COCc1ccccc1 (stereo not drawn)	Bead autofluor 22173
CCOCCCNC(=O)CCNC(=O)c1cc(OC)c(OC)c(OC)c1	Bead autofluor 20238
COc1ccc(-c2noc(-c3ccccc3C(=O)Nc3cccnc3)n2)cc1OC	none
COc1ccccc1-c1cc(C(=O)Nc2ccc(F)cc2F)no1	Bead autofluor 20081
CCC(CO)NCC#Cc1ccccc1 (stereo not drawn)	none
c1ccc(CNc2ccccn2)cc1	BoNT-A LC inh2 inconclusive, BoNT-F LC inh inconclusive
Cc1ccc(NC(=O)c2ccc(OC(F)F)cc2)cc1S(=O)(=O)N(C)C	none
Cc1ccc(Oc2nnc(-c3ccccc3)c3ccccc23)cc1	Bead autofluor 21278
